# Laboratory results: PubChem BioAssay (NCATS)
# Values without a mark were called inactive. Inconclusive results are not listed. Calls of active or inactive are those of the source. Unless noted, the call rests on the fitted dose curve; in most records, active means well fitted curve in the direction sought with a large enough effect; inconclusive means small, poorly fitted or top-dose-only effect, or another doubt; inactive means no such curve, though single readings can be large; an effect the other way counts as inactive or inconclusive.
# Experiments:
# [1] = target: Lysosomal acid glucosylceramidase (Homo sapiens) (UniProt P04062); assay: Glucocerebrosidase-p2 (AID 348; in the data active means potency below about 10 µM; further: potency means the concentration at half of the fitted maximal effect); details: purified GBA, blue fluorogenic substrate, 40 min
# Chain of Lysosomal acid glucosylceramidase (Homo sapiens) (P04062 whole entry, looked up): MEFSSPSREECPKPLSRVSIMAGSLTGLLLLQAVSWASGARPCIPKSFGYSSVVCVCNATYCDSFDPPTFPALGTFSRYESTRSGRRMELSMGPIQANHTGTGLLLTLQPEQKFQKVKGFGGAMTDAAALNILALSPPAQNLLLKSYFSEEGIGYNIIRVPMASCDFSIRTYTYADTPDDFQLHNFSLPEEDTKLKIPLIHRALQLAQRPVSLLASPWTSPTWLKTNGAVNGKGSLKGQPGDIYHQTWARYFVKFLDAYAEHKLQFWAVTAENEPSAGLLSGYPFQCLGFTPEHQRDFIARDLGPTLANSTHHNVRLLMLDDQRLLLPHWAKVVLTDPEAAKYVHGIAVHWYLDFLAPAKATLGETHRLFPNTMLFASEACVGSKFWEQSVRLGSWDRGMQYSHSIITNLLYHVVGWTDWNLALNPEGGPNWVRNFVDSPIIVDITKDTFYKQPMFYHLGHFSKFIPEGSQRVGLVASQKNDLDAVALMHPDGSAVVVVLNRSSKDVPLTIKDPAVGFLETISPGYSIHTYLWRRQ
# Outline: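 Compounds titrated from 0.6 nM upwards against 0.2 nM enzyme in pH 5.9 citric acid/KH2PO4, taurocholate, tween-20; blue fluorogenic substrate 80 uM, 40 min room temperature, stopped and read Ex 365/Em 440 for AC50.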
# [2] = AP1 Signaling Pathway (AID 357; active means well fitted curve in either direction with a large enough effect, not every such curve was filed as active;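 further: ME-180 reporter cells stimulated with EGF at its EC50 level; on the % scale 0 is the no-effect control and ±100 the full control effect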); details: ME-180 AP-1-bla reporter, EGF-induced, beta-lactamase ratio, 5 h; at 7.69 µM (top of the series) unless noted
# Outline: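 Read-out was the 460nm/530nm emission ratio (excitation 405nm) after CCF4 loading for 2.5 hours at room temperature. Cells carried an AP-1-driven beta-lactamase reporter, were stimulated with EC50 EGF plus compound for 5 hours, and AC50 values came from titrations.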
# [3] = target: Cytochrome P450 1A2 (Homo sapiens) (UniProt P05177); assay: p450-cyp1a2 (AID 410; calls by dose curve; further: potency means the concentration at half of the fitted maximal effect); details: recombinant CYP1A2, luciferin-ME demethylation, luminescence; series mostly up to 57 µM
# Chain of Cytochrome P450 1A2 (Homo sapiens) (P05177 whole entry, looked up): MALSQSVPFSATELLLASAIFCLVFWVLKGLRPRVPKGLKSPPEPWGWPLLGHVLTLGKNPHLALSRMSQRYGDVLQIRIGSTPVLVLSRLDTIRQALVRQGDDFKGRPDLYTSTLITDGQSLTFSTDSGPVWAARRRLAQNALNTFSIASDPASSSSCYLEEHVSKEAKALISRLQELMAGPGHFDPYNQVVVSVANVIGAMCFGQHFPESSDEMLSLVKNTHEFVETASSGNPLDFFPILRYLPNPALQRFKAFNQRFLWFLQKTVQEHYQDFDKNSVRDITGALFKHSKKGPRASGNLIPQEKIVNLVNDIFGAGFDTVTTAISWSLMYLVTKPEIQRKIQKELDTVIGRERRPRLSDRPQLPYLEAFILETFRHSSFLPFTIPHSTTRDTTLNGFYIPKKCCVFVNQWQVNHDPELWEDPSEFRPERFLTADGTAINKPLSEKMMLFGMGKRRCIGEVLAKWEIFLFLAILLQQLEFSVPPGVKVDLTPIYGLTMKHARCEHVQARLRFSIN
# Outline: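 Human CYP1A2 (20nM) demethylated Luciferin-ME at its Km (100uM) in 100mM KPO4. After 10 min compound preincubation, NADPH regeneration ran the reaction 60 min at room temperature. Luciferin was read by luminescence, normalized to 57 uM furafylline.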
# [4] = NFAT Signaling Pathway (AID 444; active means well fitted curve in either direction with a large enough effect, not every such curve was filed as active;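 further: carbachol stimulus at about its EC50 of 1 µM final; on the % scale 0 is the no-effect control and ±100 the full control effect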); details: Jurkat NFAT-bla M1, carbachol, beta-lactamase ratio, 5 h; at 7.69 µM (top of the series) unless noted
# Outline: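 Jurkat cells with NFAT-driven β-lactamase reporter and co-expressed M1 receptor, stimulated with carbachol (final 1 uM, ~EC50), compound titration, 5 h at 37 °C. CCF4 loaded 1 h at RT; 460/530 nm ratio gave %activity and AC50.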
# [5] = target: Glucocorticoid receptor (Homo sapiens) (UniProt P04150); assay: GR-GFP Redistribution (AID 450;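 active means compounds whose dose series gives a full or clear partial fitted curve of increased nuclear translocation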; further: potency means the concentration at half of the fitted maximal effect); details: U2OS GR-GFP nuclear translocation, laser cytometry, 2 h
# Chain of Glucocorticoid receptor (Homo sapiens) (P04150 whole entry, looked up, the tested form may be a part): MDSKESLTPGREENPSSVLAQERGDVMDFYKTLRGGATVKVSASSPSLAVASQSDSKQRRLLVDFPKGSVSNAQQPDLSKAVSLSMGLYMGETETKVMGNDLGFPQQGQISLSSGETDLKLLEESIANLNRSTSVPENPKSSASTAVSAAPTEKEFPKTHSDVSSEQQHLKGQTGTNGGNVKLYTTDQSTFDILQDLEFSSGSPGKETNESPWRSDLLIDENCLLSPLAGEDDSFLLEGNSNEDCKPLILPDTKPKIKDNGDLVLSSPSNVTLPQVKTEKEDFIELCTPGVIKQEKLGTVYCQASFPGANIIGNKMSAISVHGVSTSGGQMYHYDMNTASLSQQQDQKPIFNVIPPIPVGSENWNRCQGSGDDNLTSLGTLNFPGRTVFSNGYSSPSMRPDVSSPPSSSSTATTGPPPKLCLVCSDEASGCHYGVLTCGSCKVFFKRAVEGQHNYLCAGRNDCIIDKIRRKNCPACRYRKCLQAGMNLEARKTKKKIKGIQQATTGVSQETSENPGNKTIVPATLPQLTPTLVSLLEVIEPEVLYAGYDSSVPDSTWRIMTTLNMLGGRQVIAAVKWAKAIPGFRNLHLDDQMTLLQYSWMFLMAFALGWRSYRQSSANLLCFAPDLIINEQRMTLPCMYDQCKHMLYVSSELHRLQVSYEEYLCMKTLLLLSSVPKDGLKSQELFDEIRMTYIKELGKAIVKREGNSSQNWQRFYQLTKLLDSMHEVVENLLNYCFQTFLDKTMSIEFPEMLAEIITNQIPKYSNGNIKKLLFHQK
# [6] = target: Glucocorticoid receptor (Homo sapiens) (UniProt P04150); assay: GR-EFC Redistribution (AID 451; calls by dose curve; further: potency means the concentration at half of the fitted maximal effect); details: CHO-K1 GR-EFC translocation, beta-gal luminescence, 2 h
# Outline: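 CHO-K1 cells expressing nuclear EA and GR-ED fragments of b-gal; compounds titrated up to 46 uM final, 2 h at 37 C. GR nuclear translocation read as complemented b-gal luminescence after 1 h RT detection.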
# [7] = target: 3',5'-cyclic-AMP phosphodiesterase 4B (Homo sapiens) (UniProt Q07343); assay: qHTS Assay for Inhibitors of PDE-IV (AID 607; active means well fitted activation curve with a large enough effect in the main read-out, with a control signal flat, not every such curve was filed as active; further: % of control where 0% means no effect); details: HEK293 ACTOne CNG channel cells, membrane potential fluorescence; series mostly up to 22.9 µM
# Chain of 3',5'-cyclic-AMP phosphodiesterase 4B (Homo sapiens) (Q07343 whole entry, looked up): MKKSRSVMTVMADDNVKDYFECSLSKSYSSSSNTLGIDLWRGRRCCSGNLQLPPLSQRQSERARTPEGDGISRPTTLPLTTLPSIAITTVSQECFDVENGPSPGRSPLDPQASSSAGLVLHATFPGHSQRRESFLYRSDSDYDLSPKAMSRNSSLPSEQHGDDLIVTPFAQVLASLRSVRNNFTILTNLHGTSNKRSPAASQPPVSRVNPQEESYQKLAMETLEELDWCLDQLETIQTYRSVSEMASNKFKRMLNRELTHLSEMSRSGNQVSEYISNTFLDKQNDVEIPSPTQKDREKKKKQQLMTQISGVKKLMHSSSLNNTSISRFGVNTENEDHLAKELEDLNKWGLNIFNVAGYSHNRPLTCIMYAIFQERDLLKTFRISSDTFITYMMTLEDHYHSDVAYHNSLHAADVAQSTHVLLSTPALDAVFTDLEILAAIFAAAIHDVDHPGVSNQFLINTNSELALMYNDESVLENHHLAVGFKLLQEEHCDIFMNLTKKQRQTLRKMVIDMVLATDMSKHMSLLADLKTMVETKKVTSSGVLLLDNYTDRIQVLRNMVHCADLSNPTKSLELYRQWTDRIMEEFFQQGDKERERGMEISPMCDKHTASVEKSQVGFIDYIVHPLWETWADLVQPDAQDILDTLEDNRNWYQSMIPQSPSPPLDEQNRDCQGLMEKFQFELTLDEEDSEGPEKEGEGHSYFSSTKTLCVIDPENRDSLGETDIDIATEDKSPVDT
# Outline: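 The readout is membrane depolarisation from a cAMP-sensing CNG channel, detected with a potential dye at ex 535/em 590. Cells were HEK293-derived (endogenous PDE-IV) at 1000 cells/well, titrated up to 22.9 uM final.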
# [8] = target: Cytochrome P450 3A4 (Homo sapiens) (UniProt P08684); assay: qHTS Assay for Activators of Cytochrome P450 3A4 (AID 885); details: recombinant CYP3A4, Luciferin-PPXE luminescence, 60 min; series mostly up to 57.1 µM; further: nearly all actives have a fitted effect of over 65% in size
# Chain of Cytochrome P450 3A4 (Homo sapiens) (P08684 whole entry, looked up): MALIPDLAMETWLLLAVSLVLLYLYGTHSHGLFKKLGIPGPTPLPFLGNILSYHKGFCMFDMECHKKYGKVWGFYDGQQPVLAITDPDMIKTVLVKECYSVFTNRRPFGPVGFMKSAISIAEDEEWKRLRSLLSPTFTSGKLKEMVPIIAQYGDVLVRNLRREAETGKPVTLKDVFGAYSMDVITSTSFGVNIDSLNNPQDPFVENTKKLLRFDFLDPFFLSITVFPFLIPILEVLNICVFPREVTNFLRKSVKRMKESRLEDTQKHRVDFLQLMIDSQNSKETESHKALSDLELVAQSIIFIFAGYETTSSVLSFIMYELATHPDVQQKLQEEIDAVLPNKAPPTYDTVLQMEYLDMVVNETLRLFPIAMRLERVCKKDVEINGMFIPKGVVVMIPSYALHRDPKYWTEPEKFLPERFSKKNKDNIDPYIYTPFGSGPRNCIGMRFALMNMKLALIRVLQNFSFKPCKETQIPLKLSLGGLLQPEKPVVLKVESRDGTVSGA
# Outline: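 Steps: enzyme/substrate mix dispensed; compound added, 10 min RT; NADPH regeneration solution added, 60 min RT; luciferin detection buffer stops reaction; 20 min later luminescence measured.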
# [9] = target: Dual specificity protein kinase CLK4 (Homo sapiens) (UniProt Q9HAZ1); assay: qHTS Assay for Inhibitors of CDC-like Kinase 4 (Kinase-Glo Assay) (AID 1770); details: recombinant Clk4, Kinase-Glo ATP depletion luminescence; series mostly up to 66.7 µM; further: nearly all actives have a fitted effect of over 65% in size; further: potency means the concentration at half of the fitted maximal effect
# Chain of Dual specificity protein kinase CLK4 (Homo sapiens) (Q9HAZ1 whole entry, looked up): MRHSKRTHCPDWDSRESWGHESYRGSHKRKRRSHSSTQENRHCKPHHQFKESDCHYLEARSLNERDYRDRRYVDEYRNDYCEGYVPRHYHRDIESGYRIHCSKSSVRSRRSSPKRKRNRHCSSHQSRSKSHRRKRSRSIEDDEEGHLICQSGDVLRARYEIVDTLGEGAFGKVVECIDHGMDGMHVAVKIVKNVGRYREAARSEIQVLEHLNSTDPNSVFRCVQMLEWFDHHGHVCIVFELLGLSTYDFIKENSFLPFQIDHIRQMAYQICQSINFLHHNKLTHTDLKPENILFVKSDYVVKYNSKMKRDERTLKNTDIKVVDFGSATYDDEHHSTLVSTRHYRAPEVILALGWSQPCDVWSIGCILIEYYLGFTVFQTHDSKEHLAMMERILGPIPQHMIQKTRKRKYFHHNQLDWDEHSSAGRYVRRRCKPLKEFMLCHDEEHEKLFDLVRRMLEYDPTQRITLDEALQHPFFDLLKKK
# Outline: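 Clk4 25 nM, RS peptide 100 uM, ATP 1 uM, pH 7.5 Tris, 10 mM MgCl2, 2.5 mM DTT; 4.5 h RT; ATP depletion read by Kinase-Glo luminescence.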
# [10] = target: Dual specificity protein kinase CLK4 (Homo sapiens) (UniProt Q9HAZ1); assay: qHTS Assay for Inhibitors of CDC-like Kinase 4 (ADP-Glo Assay) (AID 1771); details: recombinant CLK4, ADP-Glo luminescence; series mostly up to 80 µM; further: nearly all actives have a fitted effect of over 70% in size; further: potency means the concentration at half of the fitted maximal effect
# Outline: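 Clk4 (25 nM) was incubated 1 hr at room temperature with 100 uM RS repeat peptide and 1 uM ATP in buffer with 2 mM MgCl2, 0.5 mM EGTA, 2.5 mM DTT. ADP formed was quantified by ADP-Glo luminescence.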
# [11] = target: Ubiquitin carboxyl-terminal hydrolase 1 (Homo sapiens) (UniProt O94782); assay: Inhibitors of USP1/UAF1: Pilot qHTS (AID 504865); details: purified USP1/UAF1, Ub-rhodamine cleavage fluorescence; series mostly up to 54.9 µM; further: nearly all actives have a fitted effect of over 35% in size; further: potency means the concentration at half of the fitted maximal effect
# Chain of Ubiquitin carboxyl-terminal hydrolase 1 (Homo sapiens) (O94782 whole entry, looked up): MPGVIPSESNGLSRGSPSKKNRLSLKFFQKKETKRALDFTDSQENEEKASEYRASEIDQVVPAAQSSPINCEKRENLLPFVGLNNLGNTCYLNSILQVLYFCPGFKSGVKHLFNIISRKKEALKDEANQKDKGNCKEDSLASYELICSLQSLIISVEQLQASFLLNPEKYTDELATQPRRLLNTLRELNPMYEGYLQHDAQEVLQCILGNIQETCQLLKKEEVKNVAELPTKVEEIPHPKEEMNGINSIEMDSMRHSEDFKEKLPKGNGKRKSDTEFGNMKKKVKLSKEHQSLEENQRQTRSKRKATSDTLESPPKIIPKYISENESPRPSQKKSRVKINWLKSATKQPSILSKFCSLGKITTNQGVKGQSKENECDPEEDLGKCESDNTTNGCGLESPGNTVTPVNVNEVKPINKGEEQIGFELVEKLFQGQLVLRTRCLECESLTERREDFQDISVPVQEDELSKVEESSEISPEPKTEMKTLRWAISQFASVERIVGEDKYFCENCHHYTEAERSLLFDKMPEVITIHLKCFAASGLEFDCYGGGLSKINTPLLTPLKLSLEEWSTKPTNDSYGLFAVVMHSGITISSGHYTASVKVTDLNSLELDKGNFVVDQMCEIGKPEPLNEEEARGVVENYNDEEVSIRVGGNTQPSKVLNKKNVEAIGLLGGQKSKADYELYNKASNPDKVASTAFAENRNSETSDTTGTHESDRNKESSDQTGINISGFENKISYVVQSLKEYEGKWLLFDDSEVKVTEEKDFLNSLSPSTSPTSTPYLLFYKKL
# Outline: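 Enzyme-free wells gave the negative control, while test wells held 1nM USP1/UAF1 preincubated with compound for 15 min at room temperature. Ub-Rho at 150nM final started the reaction, and fluorescence at 480/540 nm was recorded kinetically.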
# [12] = Primary qHTS for small molecule stabilizers of the endoplasmic reticulum resident proteome: Secreted ER Calcium Modulated Protein (SERCaMP) assay (AID 1508630); details: SH-SY5Y GLuc-SERCaMP (Gaussia luciferase released on ER calcium loss) secretion, thapsigargin, luminescence; series mostly up to 38.4 µM; further: on the % scale 0 is the no-effect control and ±100 the full control effect
# Outline: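 GLuc-SERCaMP-expressing SH-SY5Y cells, pretreated 16 h with compound, are challenged with thapsigargin to empty ER calcium stores; after 4 h, coelenterazine is added directly to the medium and luminescence is imaged.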
# [13] = Stat Signaling Pathway (AID 446; active means well fitted curve in either direction with a large enough effect, not every such curve was filed as active;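 further: ME-180 cervical cancer cells given 40 pM IL-6 alongside compound; SIE-controlled beta-lactamase reporter measured as 460/530 nm FRET emission ratio; on the % scale 0 is the no-effect control and ±100 the full control effect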); details: ME-180 SIE beta-lactamase reporter, IL-6 stimulated, 5 h; at 7.69 µM (top of the series) unless noted
# Outline: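 Screening format detects activators and inhibitors alike: ME-180 SIE-bla cells stimulated at 40 pM IL-6 for 5 hrs with compound, then dual-emission beta-lactamase read at 405 nm excitation.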
# [14] = target: Mitogen-activated protein kinase 10 (Mus musculus) (UniProt Q61831); assay: JNK3 AlphaScreen Assay (AID 530; active means well fitted curve in either direction with a large enough effect, not every such curve was filed as active); details: JNK3 lysate, c-Jun phosphorylation; series mostly up to 57.1 µM
# Outline: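 qHTS format: compounds tested as titrations against IL-1beta/TNF-alpha-activated HepG2 lysate JNK3 with biotin-GST-cJun substrate and 10 uM ATP at room temperature. Loss of anti-phospho-cJun AlphaScreen signal indicates inhibition.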
# [15] = target: Cytochrome P450 2D6 (Homo sapiens) (UniProt P10635); assay: qHTS Assay for Inhibitors and Substrates of Cytochrome P450 2D6 (AID 891); details: recombinant CYP2D6, luciferin-ME EGE luminescence; series mostly up to 57.1 µM; further: potency means the concentration at half of the fitted maximal effect; nearly all actives have a fitted effect of over 60% in size
# Chain of Cytochrome P450 2D6 (Homo sapiens) (P10635 whole entry, looked up): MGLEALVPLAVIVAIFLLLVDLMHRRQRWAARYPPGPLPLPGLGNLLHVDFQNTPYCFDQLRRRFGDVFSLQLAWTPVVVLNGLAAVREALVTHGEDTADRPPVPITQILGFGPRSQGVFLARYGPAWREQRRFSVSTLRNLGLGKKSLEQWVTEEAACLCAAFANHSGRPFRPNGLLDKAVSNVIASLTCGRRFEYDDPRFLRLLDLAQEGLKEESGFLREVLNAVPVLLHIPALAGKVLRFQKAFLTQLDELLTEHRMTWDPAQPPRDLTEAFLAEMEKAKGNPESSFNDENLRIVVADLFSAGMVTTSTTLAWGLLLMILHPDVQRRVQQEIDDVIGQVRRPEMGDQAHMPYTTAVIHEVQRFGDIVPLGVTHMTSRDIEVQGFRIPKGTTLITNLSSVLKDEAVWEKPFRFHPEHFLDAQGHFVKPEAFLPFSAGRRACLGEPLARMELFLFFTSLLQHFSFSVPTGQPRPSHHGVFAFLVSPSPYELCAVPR
# Outline: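 Human CYP2D6 (5 nM) with 30 uM Luciferin-ME EGE (at Km) in 100 mM KPO4, compound preincubated 10 min, then NADPH regeneration system for 60 min at room temperature. Luciferin read by luminescence; normalized to 1.43 uM quinidine.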
# [16] = target: Cytochrome P450 3A4 (Homo sapiens) (UniProt P08684); assay: qHTS Assay for Inhibitors and Substrates of Cytochrome P450 3A4 (AID 884); details: recombinant CYP3A4, Luciferin-PPXE luminescence; series mostly up to 57.1 µM; further: potency means the concentration at half of the fitted maximal effect; nearly all actives have a fitted effect of over 50% in size
# Outline: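 20 nM human CYP3A4 with 25 uM Luciferin-PPXE (at KM) in 200 mM KPO4, preincubated 10 min with compound; NADPH regeneration started a 60 min RT reaction. Luciferin detected by luminescence, normalized to 57 uM ketoconazole as full inhibition.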
# [17] = target: Cytochrome P450 2C9 (Homo sapiens) (UniProt P11712); assay: qHTS Assay for Inhibitors and Substrates of Cytochrome P450 2C9 (AID 883); details: recombinant CYP2C9, luciferin-H luminescence, 60 min; series mostly up to 57.1 µM; further: potency means the concentration at half of the fitted maximal effect; nearly all actives have a fitted effect of over 60% in size
# Outline: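 10nM CYP2C9 + 100uM Luciferin-H (=KM), 25mM KPO4; cpd 10 min 37C; NADPH regen, 60 min 37C; stop/detect with P450 Glo-Buffer 20 min; luminescence. Norm. to 57uM sulphaphenazole as full inhibition.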
# [18] = target: Dual specificity protein kinase CLK4 (Homo sapiens) (UniProt Q9HAZ1); assay: qHTS Assay for Inhibitors of CDC-like Kinase 4 (ADP-FP Assay) (AID 1795); details: Transcreener ADP fluorescence polarization; series mostly up to 50 µM;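 further: recombinant human CLK4 phosphorylating RS repeat peptide at 1 µM ATP; on the % scale 0 is the no-effect control and ±100 the full control effect; nearly all actives have a fitted effect of over 60% in size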
# Outline: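 Kinase activity was followed as ADP output, converted from fluorescence polarization with a calibration curve. Reactions ran one hour at low ATP (1 uM) with RS peptide substrate.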
SMILES,Potency [1] [µM],"activity change, negative = inhibition [2] [%]",Potency [3],"activity change, negative = inhibition [4] [%]",Potency [5] [µM],Potency [6] [µM],Potency [7],Potency [8],Potency [9],Potency [10],Potency [11],outcome [12],"activity, negative = inhibition [13] [%]",Potency [14],Potency [15],Potency [16],Potency [17],Potency [18]
CCNc1ncc2nc(-c3cccs3)c(=O)n(Cc3ccc(F)cc3)c2n1,> 11.4,24.9,10 µM (active),-12.4,> 9.22,> 46,inactive,inactive,inactive,inactive,20 µM (active),inactive,,,,,,
c1nc(NCCN2CCOCC2)c2cc(-c3ccoc3)ccc2n1,> 11.4,-17.7,12.6 µM (active),-0.57,> 46,> 46,inactive,inactive,0.708 µM (active),0.891 µM (active),,inactive,-6.63,inactive,2 µM (active),,,
Cc1cnc(CNc2cc(-c3cccc(C#N)c3)ncn2)cn1,> 11.4,8.07,15.8 µM (active),25.8,> 46,> 46,inactive,inactive,31.6 µM (active),35.5 µM (active),inactive,inactive,7.04,inactive,,,,
COc1ncc2nc(-c3cccs3)c(=O)n(Cc3ccc(F)cc3)c2n1,> 11.4,22.6,3.16 µM (active),8.73,> 9.22,> 46,inactive,inactive,inactive,inactive,inactive,inactive,,inactive,,3.16 µM (active),,
COc1ccc(CNc2nc(-c3cccc(NS(C)(=O)=O)c3)nc3ccccc23)c(OC)c1,,,15.8 µM (active),,> 46,> 46,,inactive,inactive,inactive,inactive,inactive,,inactive,,2.51 µM (active),0.158 µM (active),inactive
COc1cccc(-c2nc(NCCNC(C)=O)c3ccccc3n2)c1,> 11.4,-4.33,2.51 µM (active),8.46,> 46,> 46,inactive,inactive,31.6 µM (active),28.2 µM (active),inactive,inactive,3.51,inactive,3.98 µM (active),,,
